Drawing on PubChem BioAssay (NCI), this text covers growth for twelve compounds.

Test systems include MOLT-4 leukemia; SR leukemia; RPMI-8226 leukemia; OVCAR-8 ovarian; OVCAR-5 ovarian; OVCAR-4 ovarian; SK-OV-3 ovarian; IGROV1 ovarian; OVCAR-3 ovarian; HS 578T breast.
Common to all, as to experiment: NCI-60 one-dose screen, 48 h (100 = growth as untreated, 0 = no growth, -100 = all killed)
What all share (details): 10 µM

Values joined by “and” are separate entries in the source; they are usually repeats but may differ in a detail not shown here. Identical values can stand only once. This is part of a sample that, as a whole, favours compounds with a hit. Of some 83,000 tested, about 20% had one in any assay.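 Activity criterion: percent growth below 10, measured after cells in 96-well plates were exposed to a single compound concentration for 48 hours.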 Active and inactive are the calls of the source.

Take `C=NCC#N`: the growth in the experiment with MOLT-4 leukemia was 94.6% (inactive) and 107% (inactive); in the experiment with SR leukemia, 83.8% (inactive) and 108% (inactive); in the experiment on RPMI-8226 leukemia, 92.4% (inactive) and 115% (inactive); in the experiment with OVCAR-8 ovarian it was 104% (inactive) and 108% (inactive); in the experiment with OVCAR-5 ovarian it was 98.8% (inactive) and 93.5% (inactive); in the experiment on OVCAR-4 ovarian, 114% (inactive) and 108% (inactive). Further, the growth was 113% (inactive) and 96.6% (inactive) in the experiment on SK-OV-3 ovarian; 110% (inactive) and 115% (inactive) with IGROV1 ovarian; 105% (inactive) and 119% (inactive) with OVCAR-3 ovarian; 124% (inactive) in the experiment on HS 578T breast.

Turning to `COS(=O)(=O)c1ccccc1`, the growth with MOLT-4 leukemia is 85.4% (inactive); in the experiment on SR leukemia, 71.1% (inactive); in the experiment on RPMI-8226 leukemia, 89.9% (inactive); in the experiment on OVCAR-8 ovarian, 101% (inactive); in the experiment on OVCAR-5 ovarian, 104% (inactive); with OVCAR-4 ovarian, 110% (inactive). For the same compound, the growth in the experiment with SK-OV-3 ovarian was 101% (inactive); in the experiment on IGROV1 ovarian, 120% (inactive); in the experiment on OVCAR-3 ovarian, 110% (inactive); with HS 578T breast, 110% (inactive).

For the compound `COc1cc(/C=C\[N+](=O)[O-])ccc1O`, the growth was 27% (inactive) and 79.2% (inactive) in the experiment with MOLT-4 leukemia; 8.06% (active) and 40% (inactive) with SR leukemia; -14.8% (active) and 27.5% (inactive) with RPMI-8226 leukemia; 65.9% (inactive) and 93.9% (inactive) in the experiment on OVCAR-8 ovarian; 93.6% (inactive) and 105% (inactive) in the experiment with OVCAR-5 ovarian; 92.6% (inactive) and 113% (inactive) with OVCAR-4 ovarian. Also, the growth with SK-OV-3 ovarian is 101% (inactive) and 97% (inactive); with IGROV1 ovarian it was 80.8% (inactive) and 75.4% (inactive); in the experiment with OVCAR-3 ovarian, 62.4% (inactive) and 71.5% (inactive); in the experiment on HS 578T breast, 106% (inactive) and 94.5% (inactive).

As for `C#CC1(O)CCC(C(C)(C)C)CC1` (stereo not drawn), the growth is 114% (inactive) in the experiment with MOLT-4 leukemia; 113% (inactive) with SR leukemia; 102% (inactive) in the experiment on RPMI-8226 leukemia; 95.5% (inactive) in the experiment on OVCAR-8 ovarian; 105% (inactive) with OVCAR-5 ovarian; 116% (inactive) in the experiment with OVCAR-4 ovarian. Besides, the growth in the experiment with SK-OV-3 ovarian is 119% (inactive); with OVCAR-3 ovarian, 103% (inactive).

Consider `CN(C)CC1(N)C(=O)NC(=O)NC1=O`, for which the growth was 99% (inactive) in the experiment on MOLT-4 leukemia; 101% (inactive) in the experiment on SR leukemia; 100% (inactive) with RPMI-8226 leukemia; 105% (inactive) with OVCAR-8 ovarian; 97.8% (inactive) in the experiment with OVCAR-5 ovarian; 103% (inactive) in the experiment with OVCAR-4 ovarian. The growth is 98.2% (inactive) with SK-OV-3 ovarian, 108% (inactive) with IGROV1 ovarian, 113% (inactive) with OVCAR-3 ovarian and 98.1% (inactive) in the experiment with HS 578T breast.

In the case of `COc1cc(/C=C/[N+](=O)[O-])cc(OC)c1OC`, the growth in the experiment on MOLT-4 leukemia is 8.23% (active); in the experiment on SR leukemia, -17.7% (active); with RPMI-8226 leukemia it was -27.6% (active); in the experiment with OVCAR-8 ovarian, 1.78% (active); with OVCAR-5 ovarian it was 23% (inactive); with OVCAR-4 ovarian it was 34.2% (inactive). For the same compound, the growth was 89.9% (inactive) in the experiment on SK-OV-3 ovarian, -22% (active) with IGROV1 ovarian, -30.9% (active) in the experiment with OVCAR-3 ovarian and 8.36% (active) in the experiment with HS 578T breast.

On to `Cc1cc(C(C)(C)c2ccc(O)c(C)c2)ccc1O`, for which the growth with MOLT-4 leukemia is 78.9% (inactive); in the experiment on SR leukemia it was 92.2% (inactive); in the experiment with RPMI-8226 leukemia, 93.6% (inactive); in the experiment on OVCAR-8 ovarian, 81.8% (inactive); in the experiment on OVCAR-5 ovarian it was 88.1% (inactive); with OVCAR-4 ovarian, 83.9% (inactive). For the same compound, the growth in the experiment on SK-OV-3 ovarian is 102% (inactive); in the experiment on IGROV1 ovarian, 106% (inactive); in the experiment on OVCAR-3 ovarian it was 85.9% (inactive); in the experiment on HS 578T breast it was 89.2% (inactive).

For the compound `NC(Cc1ccccc1)c1ccccc1` (stereo not drawn), the growth with MOLT-4 leukemia was 116% (inactive) and 94.2% (inactive); with SR leukemia it was 99.9% (inactive) and 93.7% (inactive); in the experiment with RPMI-8226 leukemia it was 111% (inactive) and 100% (inactive); with OVCAR-8 ovarian, 104% (inactive) and 108% (inactive); with OVCAR-5 ovarian, 98.5% (inactive) and 96.1% (inactive); in the experiment on OVCAR-4 ovarian, 103% (inactive) and 112% (inactive). Also, the growth was 101% (inactive) and 103% (inactive) in the experiment with SK-OV-3 ovarian; 107% (inactive) and 101% (inactive) with IGROV1 ovarian; 112% (inactive) and 118% (inactive) in the experiment with OVCAR-3 ovarian; 98.9% (inactive) and 119% (inactive) in the experiment with HS 578T breast.

Consider `CS(=N)(=O)CCC(N)C(=O)O` (stereo not drawn), for which the growth in the experiment with MOLT-4 leukemia is 112% (inactive); in the experiment with SR leukemia, 99.9% (inactive); with RPMI-8226 leukemia, 107% (inactive); in the experiment on OVCAR-8 ovarian, 98% (inactive); with OVCAR-5 ovarian, 85.3% (inactive); in the experiment on OVCAR-4 ovarian it was 104% (inactive). Also, the growth in the experiment with SK-OV-3 ovarian was 108% (inactive); with IGROV1 ovarian, 87.5% (inactive); in the experiment on OVCAR-3 ovarian, 115% (inactive); in the experiment with HS 578T breast it was 104% (inactive).

As for `[O-][n+]1ccccc1S`, the growth with MOLT-4 leukemia was 32.1% (inactive); in the experiment on SR leukemia it was 7.55% (active); in the experiment on RPMI-8226 leukemia, 5.89% (active); with OVCAR-8 ovarian, 17.2% (inactive); in the experiment on OVCAR-5 ovarian, 59.1% (inactive); in the experiment on OVCAR-4 ovarian, 36.2% (inactive). The growth was 91.1% (inactive) with SK-OV-3 ovarian, 6.4% (active) in the experiment with IGROV1 ovarian, 16.9% (inactive) in the experiment with OVCAR-3 ovarian and 64% (inactive) in the experiment with HS 578T breast.

In the case of `COc1cc([N+](=O)[O-])c2ncccc2c1[N+](=O)[O-]`, the growth was 26% (inactive) in the experiment with MOLT-4 leukemia; 25.7% (inactive) in the experiment with SR leukemia; 45.8% (inactive) with RPMI-8226 leukemia; 69.8% (inactive) in the experiment with OVCAR-8 ovarian; 124% (inactive) in the experiment on OVCAR-5 ovarian; 47.5% (inactive) in the experiment on OVCAR-4 ovarian. The growth is 91.5% (inactive) in the experiment on SK-OV-3 ovarian, 23.1% (inactive) with IGROV1 ovarian, 58.1% (inactive) in the experiment with OVCAR-3 ovarian and 79.4% (inactive) in the experiment on HS 578T breast.

As for `Cc1cc([N+](=O)[O-])c2ccccc2[n+]1[O-]`, the growth with MOLT-4 leukemia was -24.5% (active); with SR leukemia, -10.2% (active) and -21.8% (active); in the experiment with RPMI-8226 leukemia, -23.6% (active) and -42.3% (active); with OVCAR-8 ovarian it was 9.55% (active) and -40.6% (active); with OVCAR-5 ovarian, 20.9% (inactive) and 13.3% (inactive); in the experiment with OVCAR-4 ovarian it was 84.1% (inactive) and 58.4% (inactive). Further, the growth was 7.72% (active) and 21.4% (inactive) in the experiment with SK-OV-3 ovarian; 46.8% (inactive) and 5.5% (active) in the experiment on IGROV1 ovarian; -32.2% (active) and -41% (active) with OVCAR-3 ovarian; 8.5% (active) and -14.4% (active) with HS 578T breast.
